# Test results from publication PMC7862700, “An all-to-all approach to the identification of sequence-specific readers for epigenetic DNA modifications on cytosine”.
# How the values were obtained:
# Experiment in all cases: DAPPL (digital affinity profiling via proximity ligation, sequencing); 10 mM Tris-HCl pH 7.5, 50 mM NaCl, 1 mM DTT, 4% glycerol, room temperature, 30 min; GST-TFs on glutathione beads, 16-mer random dsDNA library, 0.1% formaldehyde crosslink after washing; high values mean tight binding
# FLI1 = target: T1, FLI1 (Homo sapiens, UniProt Q01543 1-452); conditions: protein: recombinant; tags: N-terminal GST; dsDNA, one strand shown
# T1 sequence: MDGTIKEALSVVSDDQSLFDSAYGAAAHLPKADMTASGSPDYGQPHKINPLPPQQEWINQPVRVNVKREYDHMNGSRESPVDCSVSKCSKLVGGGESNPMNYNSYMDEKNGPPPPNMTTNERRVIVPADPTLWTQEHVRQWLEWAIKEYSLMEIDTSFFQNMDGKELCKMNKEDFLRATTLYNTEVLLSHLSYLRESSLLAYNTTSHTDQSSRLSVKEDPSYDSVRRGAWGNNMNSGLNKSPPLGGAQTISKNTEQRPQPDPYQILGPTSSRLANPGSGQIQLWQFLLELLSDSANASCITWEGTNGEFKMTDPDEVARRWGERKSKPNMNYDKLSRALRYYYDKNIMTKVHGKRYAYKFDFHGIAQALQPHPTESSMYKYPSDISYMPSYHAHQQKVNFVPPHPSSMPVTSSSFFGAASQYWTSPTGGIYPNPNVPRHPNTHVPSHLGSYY
# How it was run: (§1)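 The binding signal reported is, for every hexamer, its read frequency for a factor over its read frequency for the tag-only sample. Reads came from pools of yeast-expressed, GST-fused human transcription factors on glutathione beads, barcoded with DNA and mixed with that sample, which were incubated with 200 nmole of a random double-stranded 16-mer DNA library in Tris/NaCl/DTT/glycerol buffer at room temperature for 30 min. After washing, the pools were crosslinked with 0.1% formaldehyde, proximity-ligated with BsaI/T4 ligase for 1 h at 37 °C, PCR-amplified and sequenced on an Illumina NextSeq500.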
# ELK1 = target: T2, ELK1 (Homo sapiens, UniProt P19419 1-428); conditions: protein: recombinant; tags: N-terminal GST; dsDNA, one strand shown
# T2 sequence: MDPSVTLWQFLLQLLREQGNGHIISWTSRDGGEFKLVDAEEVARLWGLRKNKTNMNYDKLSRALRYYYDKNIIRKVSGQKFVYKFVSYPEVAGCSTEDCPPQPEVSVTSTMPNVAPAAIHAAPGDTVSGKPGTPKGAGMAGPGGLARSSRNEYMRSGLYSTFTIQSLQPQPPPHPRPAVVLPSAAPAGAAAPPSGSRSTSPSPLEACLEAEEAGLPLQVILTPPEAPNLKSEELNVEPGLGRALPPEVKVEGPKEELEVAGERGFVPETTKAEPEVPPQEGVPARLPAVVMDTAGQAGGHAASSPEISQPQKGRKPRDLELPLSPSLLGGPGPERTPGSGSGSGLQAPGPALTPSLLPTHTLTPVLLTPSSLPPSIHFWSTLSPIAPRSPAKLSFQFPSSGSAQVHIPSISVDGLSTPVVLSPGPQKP
# How it was run: as §1
# GABPA = target: T3, GABPA (Homo sapiens, UniProt Q06546 1-454); conditions: protein: recombinant; tags: N-terminal GST; dsDNA, one strand shown
# T3 sequence: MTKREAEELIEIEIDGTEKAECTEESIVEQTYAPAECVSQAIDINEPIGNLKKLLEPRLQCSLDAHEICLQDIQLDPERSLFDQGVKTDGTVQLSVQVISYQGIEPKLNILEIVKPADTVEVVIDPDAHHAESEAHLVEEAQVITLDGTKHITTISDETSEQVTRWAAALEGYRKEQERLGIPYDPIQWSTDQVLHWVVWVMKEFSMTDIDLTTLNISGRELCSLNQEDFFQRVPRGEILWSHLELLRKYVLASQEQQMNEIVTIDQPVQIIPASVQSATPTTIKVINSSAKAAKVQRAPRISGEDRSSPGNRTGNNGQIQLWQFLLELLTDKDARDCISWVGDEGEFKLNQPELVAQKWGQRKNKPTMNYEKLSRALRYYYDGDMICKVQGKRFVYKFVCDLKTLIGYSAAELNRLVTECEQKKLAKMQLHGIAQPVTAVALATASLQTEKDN
# How it was run: as §1
# ERG = target: T4, ERG (Homo sapiens, UniProt P11308 1-479); conditions: protein: recombinant; tags: N-terminal GST; dsDNA, one strand shown
# T4 sequence: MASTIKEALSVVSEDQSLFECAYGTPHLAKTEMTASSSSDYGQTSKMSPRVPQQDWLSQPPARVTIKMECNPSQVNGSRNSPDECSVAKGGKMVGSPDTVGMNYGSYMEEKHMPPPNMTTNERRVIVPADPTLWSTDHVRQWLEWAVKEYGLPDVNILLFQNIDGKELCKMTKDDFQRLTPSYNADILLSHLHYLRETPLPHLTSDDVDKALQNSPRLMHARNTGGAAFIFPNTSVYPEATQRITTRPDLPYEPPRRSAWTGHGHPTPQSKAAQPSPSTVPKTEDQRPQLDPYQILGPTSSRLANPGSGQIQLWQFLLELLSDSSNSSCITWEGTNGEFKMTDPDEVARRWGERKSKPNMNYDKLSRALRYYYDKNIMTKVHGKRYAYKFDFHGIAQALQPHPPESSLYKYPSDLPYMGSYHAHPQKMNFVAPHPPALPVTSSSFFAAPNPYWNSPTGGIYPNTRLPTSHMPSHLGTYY
# How it was run: as §1
# ELF1 = ELF1 (Homo sapiens, UniProt P32519 1-619); conditions: protein: recombinant; tags: N-terminal GST; dsDNA, one strand shown
# Sequence of ELF1 (P32519 whole entry): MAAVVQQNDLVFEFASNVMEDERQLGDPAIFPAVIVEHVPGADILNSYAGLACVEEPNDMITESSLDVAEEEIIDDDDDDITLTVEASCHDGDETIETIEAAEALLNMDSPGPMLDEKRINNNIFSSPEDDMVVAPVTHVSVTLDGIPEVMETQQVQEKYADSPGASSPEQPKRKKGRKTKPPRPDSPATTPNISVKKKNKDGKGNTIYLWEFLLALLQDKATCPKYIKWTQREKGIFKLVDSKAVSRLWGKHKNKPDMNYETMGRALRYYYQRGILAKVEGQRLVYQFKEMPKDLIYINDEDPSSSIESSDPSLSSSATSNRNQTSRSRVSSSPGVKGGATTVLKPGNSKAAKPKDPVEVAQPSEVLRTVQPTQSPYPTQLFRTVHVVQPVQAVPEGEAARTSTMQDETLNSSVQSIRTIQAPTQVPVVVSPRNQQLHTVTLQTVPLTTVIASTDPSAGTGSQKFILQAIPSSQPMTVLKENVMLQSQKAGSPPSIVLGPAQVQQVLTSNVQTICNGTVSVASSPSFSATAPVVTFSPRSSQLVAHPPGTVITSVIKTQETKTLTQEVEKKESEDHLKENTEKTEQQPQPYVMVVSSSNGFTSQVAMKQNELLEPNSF
# How it was run: as §1
# EHF = target: T5, EHF (Homo sapiens, UniProt Q9NZC4 1-300); conditions: protein: recombinant; tags: N-terminal GST; dsDNA, one strand shown
# T5 sequence: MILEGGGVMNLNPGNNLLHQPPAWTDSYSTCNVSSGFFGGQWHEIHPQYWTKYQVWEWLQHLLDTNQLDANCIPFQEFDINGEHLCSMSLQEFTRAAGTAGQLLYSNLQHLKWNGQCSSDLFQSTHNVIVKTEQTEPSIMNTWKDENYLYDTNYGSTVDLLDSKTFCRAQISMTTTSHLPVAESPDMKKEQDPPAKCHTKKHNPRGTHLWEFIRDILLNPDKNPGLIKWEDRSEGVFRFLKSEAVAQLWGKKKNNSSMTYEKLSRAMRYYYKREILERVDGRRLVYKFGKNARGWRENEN
# How it was run: as §1
# SPI1 = SPI1 (Homo sapiens, UniProt P17947 1-270); conditions: protein: recombinant; tags: N-terminal GST; dsDNA, one strand shown
# How it was run: as §1
# SPIB = SPIB (Homo sapiens, UniProt Q01892 1-262); conditions: protein: recombinant; tags: N-terminal GST; dsDNA, one strand shown
# Sequence of SPIB (Q01892 whole entry): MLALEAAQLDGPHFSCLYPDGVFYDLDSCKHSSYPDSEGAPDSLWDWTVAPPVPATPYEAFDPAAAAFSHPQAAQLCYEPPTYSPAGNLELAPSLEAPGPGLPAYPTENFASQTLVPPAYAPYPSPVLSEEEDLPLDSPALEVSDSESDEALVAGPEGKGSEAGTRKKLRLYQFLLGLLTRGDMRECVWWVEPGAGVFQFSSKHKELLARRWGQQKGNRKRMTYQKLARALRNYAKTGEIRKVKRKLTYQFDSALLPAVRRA
# How it was run: as §1
# ELK3 = target: T6, ELK3 (Homo sapiens, UniProt P41970 1-407); conditions: protein: recombinant; tags: N-terminal GST; dsDNA, one strand shown
# T6 sequence: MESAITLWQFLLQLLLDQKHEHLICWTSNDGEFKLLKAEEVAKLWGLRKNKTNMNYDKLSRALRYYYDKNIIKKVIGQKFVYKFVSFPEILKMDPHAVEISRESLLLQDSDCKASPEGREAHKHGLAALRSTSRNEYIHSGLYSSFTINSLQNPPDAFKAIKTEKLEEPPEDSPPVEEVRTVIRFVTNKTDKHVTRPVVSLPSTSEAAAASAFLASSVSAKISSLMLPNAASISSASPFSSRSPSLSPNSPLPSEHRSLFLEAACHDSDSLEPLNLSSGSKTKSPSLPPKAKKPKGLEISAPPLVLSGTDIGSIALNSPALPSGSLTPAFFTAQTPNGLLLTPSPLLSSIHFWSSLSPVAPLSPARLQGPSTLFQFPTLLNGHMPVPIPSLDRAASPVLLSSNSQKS
# How it was run: as §1
# FEV = target: T7, FEV (Homo sapiens, UniProt Q99581 1-238); conditions: protein: recombinant; tags: N-terminal GST; dsDNA, one strand shown
# T7 sequence: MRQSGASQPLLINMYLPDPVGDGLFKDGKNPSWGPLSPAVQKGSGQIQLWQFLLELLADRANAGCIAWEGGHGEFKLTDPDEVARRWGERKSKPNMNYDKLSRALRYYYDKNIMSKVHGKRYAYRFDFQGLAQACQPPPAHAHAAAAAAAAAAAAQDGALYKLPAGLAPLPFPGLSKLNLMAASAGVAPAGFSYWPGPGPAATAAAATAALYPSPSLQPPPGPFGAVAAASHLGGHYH
# How it was run: as §1
# ETV5 = ETV5 (Homo sapiens, UniProt P41161 1-510); conditions: protein: recombinant; tags: N-terminal GST; dsDNA, one strand shown
# Sequence of ETV5 (P41161 whole entry): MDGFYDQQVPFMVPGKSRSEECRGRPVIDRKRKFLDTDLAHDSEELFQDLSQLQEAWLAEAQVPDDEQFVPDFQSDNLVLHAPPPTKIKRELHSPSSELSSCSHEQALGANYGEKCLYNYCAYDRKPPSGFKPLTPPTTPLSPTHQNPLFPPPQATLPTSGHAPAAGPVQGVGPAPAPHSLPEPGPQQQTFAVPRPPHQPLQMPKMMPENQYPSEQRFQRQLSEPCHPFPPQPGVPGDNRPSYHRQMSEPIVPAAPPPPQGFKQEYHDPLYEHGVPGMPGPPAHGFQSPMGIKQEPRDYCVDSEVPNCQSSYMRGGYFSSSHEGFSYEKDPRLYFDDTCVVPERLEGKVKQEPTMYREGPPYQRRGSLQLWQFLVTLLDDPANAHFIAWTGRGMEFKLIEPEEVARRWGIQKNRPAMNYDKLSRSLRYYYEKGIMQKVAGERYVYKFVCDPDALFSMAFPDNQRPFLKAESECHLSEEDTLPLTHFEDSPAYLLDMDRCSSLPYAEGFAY
# How it was run: as §1
# HSF1 = HSF1 (Homo sapiens, UniProt Q00613 1-529); conditions: protein: recombinant; tags: N-terminal GST; chain copies: 3; dsDNA, one strand shown
# Sequence of HSF1 (Q00613 whole entry): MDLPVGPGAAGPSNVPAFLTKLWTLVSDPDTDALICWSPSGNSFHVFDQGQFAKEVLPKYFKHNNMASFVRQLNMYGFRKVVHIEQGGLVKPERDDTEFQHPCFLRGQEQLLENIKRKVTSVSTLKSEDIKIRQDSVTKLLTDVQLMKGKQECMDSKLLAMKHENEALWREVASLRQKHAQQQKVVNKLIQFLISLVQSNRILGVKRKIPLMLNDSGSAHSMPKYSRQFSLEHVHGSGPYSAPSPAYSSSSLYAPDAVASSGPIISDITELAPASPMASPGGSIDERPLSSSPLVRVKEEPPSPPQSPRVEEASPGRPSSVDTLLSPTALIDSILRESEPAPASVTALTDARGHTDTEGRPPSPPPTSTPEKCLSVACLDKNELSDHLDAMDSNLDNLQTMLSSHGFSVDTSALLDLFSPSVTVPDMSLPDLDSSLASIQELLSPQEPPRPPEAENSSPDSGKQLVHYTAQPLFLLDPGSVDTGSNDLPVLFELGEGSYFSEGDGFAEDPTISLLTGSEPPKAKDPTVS
# How it was run: as §1
# SPIC = target: T8, SPIC (Homo sapiens, UniProt Q8N5J4 1-248); conditions: protein: recombinant; tags: N-terminal GST; dsDNA, one strand shown
# T8 sequence: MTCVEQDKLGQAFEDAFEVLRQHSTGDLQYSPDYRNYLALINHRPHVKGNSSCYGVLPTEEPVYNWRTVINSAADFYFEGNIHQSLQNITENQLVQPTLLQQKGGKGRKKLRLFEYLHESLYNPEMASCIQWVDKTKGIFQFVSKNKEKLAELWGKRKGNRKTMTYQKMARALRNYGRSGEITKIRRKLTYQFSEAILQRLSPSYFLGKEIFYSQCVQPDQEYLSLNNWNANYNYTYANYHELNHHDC
# How it was run: as §1
# ELF4 = ELF4 (Homo sapiens, UniProt Q99607 1-663); conditions: protein: recombinant; tags: N-terminal GST; dsDNA, one strand shown
# Sequence of ELF4 (Q99607 whole entry): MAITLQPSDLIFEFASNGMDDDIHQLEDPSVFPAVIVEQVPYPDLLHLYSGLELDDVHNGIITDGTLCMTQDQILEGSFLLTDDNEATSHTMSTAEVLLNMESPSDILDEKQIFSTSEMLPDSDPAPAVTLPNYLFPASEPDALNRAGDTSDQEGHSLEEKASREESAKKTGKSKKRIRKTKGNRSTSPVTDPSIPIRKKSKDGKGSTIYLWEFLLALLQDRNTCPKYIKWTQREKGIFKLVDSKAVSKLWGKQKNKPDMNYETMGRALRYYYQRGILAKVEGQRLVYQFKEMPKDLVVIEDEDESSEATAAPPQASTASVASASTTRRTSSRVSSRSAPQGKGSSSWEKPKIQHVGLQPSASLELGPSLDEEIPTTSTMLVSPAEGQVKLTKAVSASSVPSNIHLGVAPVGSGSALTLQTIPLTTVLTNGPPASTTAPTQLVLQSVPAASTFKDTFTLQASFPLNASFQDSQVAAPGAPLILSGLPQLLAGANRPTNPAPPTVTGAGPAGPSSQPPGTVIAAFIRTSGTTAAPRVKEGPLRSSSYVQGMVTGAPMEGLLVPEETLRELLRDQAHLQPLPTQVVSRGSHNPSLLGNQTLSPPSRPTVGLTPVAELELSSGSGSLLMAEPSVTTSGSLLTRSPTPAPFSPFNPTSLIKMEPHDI
# How it was run: as §1
# ELK4 = target: T9, ELK4 (Homo sapiens, UniProt P28324-2 1-405); conditions: protein: recombinant; tags: N-terminal GST; dsDNA, one strand shown
# T9 sequence: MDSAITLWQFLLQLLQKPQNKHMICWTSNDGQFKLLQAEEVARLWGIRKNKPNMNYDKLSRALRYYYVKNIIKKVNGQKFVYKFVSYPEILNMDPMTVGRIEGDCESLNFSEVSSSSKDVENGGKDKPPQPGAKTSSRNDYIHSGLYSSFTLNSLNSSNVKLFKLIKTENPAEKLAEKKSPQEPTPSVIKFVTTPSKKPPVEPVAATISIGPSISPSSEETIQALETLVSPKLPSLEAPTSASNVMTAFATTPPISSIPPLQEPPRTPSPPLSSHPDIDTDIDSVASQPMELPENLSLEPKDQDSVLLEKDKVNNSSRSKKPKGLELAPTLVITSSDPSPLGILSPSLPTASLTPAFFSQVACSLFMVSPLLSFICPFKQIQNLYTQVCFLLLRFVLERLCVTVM
# How it was run: as §1
# ETV2 = target: T10, ETV2 (Homo sapiens, UniProt O00321 1-342); conditions: protein: recombinant; tags: N-terminal GST; dsDNA, one strand shown
# T10 sequence: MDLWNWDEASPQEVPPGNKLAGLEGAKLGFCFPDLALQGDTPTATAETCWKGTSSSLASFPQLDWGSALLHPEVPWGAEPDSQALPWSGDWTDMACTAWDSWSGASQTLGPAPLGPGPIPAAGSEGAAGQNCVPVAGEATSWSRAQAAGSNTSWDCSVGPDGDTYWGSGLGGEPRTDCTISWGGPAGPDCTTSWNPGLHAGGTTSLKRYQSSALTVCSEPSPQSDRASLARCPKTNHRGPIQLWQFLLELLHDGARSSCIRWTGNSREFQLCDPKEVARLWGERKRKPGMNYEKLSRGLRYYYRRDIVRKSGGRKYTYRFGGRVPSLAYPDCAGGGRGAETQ
# How it was run: as §1
# ELF3 = target: T11, ELF3 (Homo sapiens, UniProt P78545 1-371); conditions: protein: recombinant; tags: N-terminal GST; dsDNA, one strand shown
# T11 sequence: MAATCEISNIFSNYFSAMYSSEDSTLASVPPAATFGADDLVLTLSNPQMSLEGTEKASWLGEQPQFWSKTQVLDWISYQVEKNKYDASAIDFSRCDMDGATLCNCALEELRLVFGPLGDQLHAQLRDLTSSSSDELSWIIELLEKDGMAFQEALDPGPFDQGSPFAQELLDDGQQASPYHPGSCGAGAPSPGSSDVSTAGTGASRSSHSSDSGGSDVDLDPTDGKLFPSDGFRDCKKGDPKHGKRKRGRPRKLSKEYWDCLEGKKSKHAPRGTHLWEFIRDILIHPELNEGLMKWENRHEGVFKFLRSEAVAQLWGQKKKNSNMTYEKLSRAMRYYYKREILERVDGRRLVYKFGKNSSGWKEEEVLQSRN
# How it was run: as §1
# ETV1 = ETV1 (Homo sapiens, UniProt P50549 1-477); conditions: protein: recombinant; tags: N-terminal GST; dsDNA, one strand shown
# Sequence of ETV1 (P50549 whole entry): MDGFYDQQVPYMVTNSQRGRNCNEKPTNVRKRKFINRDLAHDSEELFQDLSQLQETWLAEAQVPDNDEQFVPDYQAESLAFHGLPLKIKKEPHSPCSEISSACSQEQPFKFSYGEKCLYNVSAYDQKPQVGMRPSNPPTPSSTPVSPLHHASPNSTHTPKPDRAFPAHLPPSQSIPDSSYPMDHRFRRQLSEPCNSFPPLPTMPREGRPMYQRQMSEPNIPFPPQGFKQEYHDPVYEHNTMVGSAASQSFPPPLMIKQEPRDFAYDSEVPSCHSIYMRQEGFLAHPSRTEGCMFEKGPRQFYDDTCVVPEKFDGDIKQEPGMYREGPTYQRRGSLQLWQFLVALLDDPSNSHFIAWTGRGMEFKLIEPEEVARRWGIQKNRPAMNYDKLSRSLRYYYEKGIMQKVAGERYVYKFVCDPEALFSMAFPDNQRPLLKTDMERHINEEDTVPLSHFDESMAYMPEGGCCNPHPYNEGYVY
# How it was run: as §1
sequence,measurement,setting,value
CATTTC,binding signal,FLI1,"1.8 fold enrichment (6-mer frequency, TF over GST control)"
same,binding signal,ELK1,"1.86 fold enrichment (6-mer frequency, TF over GST control)"
same,binding signal,GABPA,"1.64 fold enrichment (6-mer frequency, TF over GST control)"
same,binding signal,ERG,"2.07 fold enrichment (6-mer frequency, TF over GST control)"
same,binding signal,ELF1,"1.63 fold enrichment (6-mer frequency, TF over GST control)"
same,binding signal,EHF,"1.77 fold enrichment (6-mer frequency, TF over GST control)"
same,binding signal,SPI1,"1.97 fold enrichment (6-mer frequency, TF over GST control)"
same,binding signal,SPIB,"1.85 fold enrichment (6-mer frequency, TF over GST control)"
same,binding signal,ELK3,"1.67 fold enrichment (6-mer frequency, TF over GST control)"
same,binding signal,FEV,"2.2 fold enrichment (6-mer frequency, TF over GST control)"
same,binding signal,ETV5,"1.95 fold enrichment (6-mer frequency, TF over GST control)"
same,binding signal,HSF1,"1.13 fold enrichment (6-mer frequency, TF over GST control)"
same,binding signal,SPIC,"1.88 fold enrichment (6-mer frequency, TF over GST control)"
same,binding signal,ELF4,"1.73 fold enrichment (6-mer frequency, TF over GST control)"
same,binding signal,ELK4,"1.66 fold enrichment (6-mer frequency, TF over GST control)"
same,binding signal,ETV2,"1.78 fold enrichment (6-mer frequency, TF over GST control)"
same,binding signal,ELF3,"1.61 fold enrichment (6-mer frequency, TF over GST control)"
same,binding signal,ETV1,"1.84 fold enrichment (6-mer frequency, TF over GST control)"
